Results as given in PubChem BioAssay (Tox21).
Records with an inconclusive call do not appear. The source made the active and inactive calls. Unless noted, calls follow the shape of the full dose curve.

Columns and labels:
[1] = Nuclear factor erythroid 2-related factor 2/antioxidant responsive element (Nrf2/ARE) small molecule agonists: qHTS cell viability counter screen in human keratinocytes (AID 1919968; active = well fitted curve in the direction sought with a large enough effect in the repeat runs; an effect the other way counts as inactive or inconclusive; also: nearly all actives have a fitted effect of over 55% in size)
Summary of the method: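 Parallel cytotoxicity read: KeratinoSens HaCaT cells, compound treatment 23 h, viability by CellTiter-Fluor fluorescence 1 h post-reagent.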

[2] = Nuclear factor erythroid 2-related factor 2/antioxidant responsive element (Nrf2/ARE) small molecule agonists: luciferase reporter gene qHTS assay in human keratinocytes (AID 1919969); also: nearly all actives have a fitted effect of over 35% in size
[3] = biological target: Gonadotropin-releasing hormone receptor (Homo sapiens) (UniProt P30968); experiment: Human gonadotropin-releasing hormone receptor (GnRHR) small molecule agonists, calcium flux assay in GnRHR-HEK293 cells (AID 1920063); also: nearly all actives have a fitted effect of over 35% in size
Summary of the method: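 Calcium flux, agonist mode, human GnRHR stably integrated in HEK293; dye 1 h at 37 C before compound; Ex/Em=480/540 kinetic read, 3 min; 15 concentrations, triplicate.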

[4] = biological target: KiSS-1 receptor (Homo sapiens) (UniProt Q969F8); experiment: Human kisspeptin (KISS1R) small molecule agonists, calcium flux assay in KISS1R-HEK293 cells (AID 1920064; active = well fitted curve in the direction sought with a large enough effect in the repeat runs; an effect the other way counts as inactive or inconclusive)
Summary of the method: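 Triplicate 15-concentration series were applied to dye-loaded human KISS1R HEK293 cells, and agonist-evoked calcium fluorescence was captured for 3 min.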

[5] = G protein-coupled receptor (GPCR) small molecule agonists, calcium flux assay: HEK293 wild type cell line counter screen (AID 1920065)
Summary of the method: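 Non-specific calcium responders were flagged by adding DMSO-dissolved compounds to dye-loaded cells and reading 480/540 nm fluorescence each second for 3 min; ATP served as positive control.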

[6] = p53 small molecule agonists, cell-based qHTS assay with human liver microsomes (AID 1963577)
Summary of the method: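 Compounds act here after metabolic activation: human liver microsomes and NADPH, both at 0.5 mg/mL final, were co-added to p53RE-bla cells. Incubation ran 16 h at 37 C, followed by LiveBLAzer detection.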

[7] = p53 small molecule agonists, cell-based qHTS assay with rat liver microsomes (AID 1963578)
Summary of the method: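 Read-out is beta-lactamase reporter fluorescence (LiveBLAzer, 2 h, room temperature, dark) in p53RE-bla cells treated 16 h at 37 C with compound, rat liver microsomes and NADPH, both 0.5 mg/mL final.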

[8] = p53 small molecule agonists, cell-based qHTS assay with human liver microsomes: qHTS cell viability counter screen (AID 1963579); also: nearly all actives have a fitted effect of over 45% in size
Summary of the method: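 Cells carrying the p53 response-element beta-lactamase reporter are treated for 16 h at 37 C with test compounds in the presence of human liver microsomes and NADPH (both 0.5 mg/mL final); ATP-based CellTiter-Glo luminescence then reports viability.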

[9] = p53 small molecule agonists, cell-based qHTS assay with rat liver microsomes: qHTS cell viability counter screen (AID 1963580); also: nearly all actives have a fitted effect of over 45% in size
Summary of the method: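 After the beta-lactamase ratio was read, CellTiter-Glo was added to the same wells and luminescence measured at 30 min; cells had been treated 16 h at 37 C with compounds, rat liver microsomes and NADPH (0.5 mg/mL final each).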

[10] = p53 small molecule agonists, cell-based qHTS assay: qHTS cell viability counter screen (AID 1963581); also: nearly all actives have a fitted effect of over 45% in size
Summary of the method: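 Multiplexed with the reporter read, a CellTiter-Glo step (30 min, room temperature) gauges ATP-based viability of HCT-116 p53RE-bla cells after 16 h compound incubation at 37 C.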

[11] = p53 small molecule agonists, cell-based qHTS assay (AID 1963582; active = well fitted activation curve with a large enough effect in the signal ratio in the repeat runs, not every such curve was filed as active; the % refers to the signal ratio)
Summary of the method: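 Beta-lactamase reporter cells (p53RE-bla) treated with compounds for 16 h at 37 C; FRET substrate, 2 h, room temperature; fluorescence intensity.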

[12] = biological target: 5-hydroxytryptamine receptor 2A (Homo sapiens) (UniProt P28223); experiment: 5-hydroxytryptamine receptor 2A (HTR2A) small molecule antagonists, cell-based qHTS assay (AID 1963586); also: nearly all actives have a fitted effect of over 45% in size
Summary of the method: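 CHO cells stably expressing human HTR2A were plated for 18 h at 37 C, then loaded with calcium dye for 1 h. Compounds were preincubated 5 min at room temperature before DOI (4 nM solution) was added. Kinetic fluorescence was read for 3 min.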

[13] = biological target: 5-hydroxytryptamine receptor 2A (Homo sapiens) (UniProt P28223); experiment: 5-hydroxytryptamine receptor 2A (HTR2A) small molecule agonists, cell-based qHTS assay (AID 1963587); also: nearly all actives have a fitted effect of over 30% in size
Summary of the method: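 CHO cells stably expressing human HTR2A, plated 18 h, loaded with calcium dye 1 h at 37 C. Agonist mode: compounds added and intracellular calcium fluorescence recorded kinetically for 2 min at 1 sec intervals.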

[14] = biological target: Muscarinic acetylcholine receptor M1 (Homo sapiens) (UniProt P11229); experiment: Cholinergic receptor muscarinic 1 (CHRM1) small molecule antagonists, cell-based qHTS assay (AID 1963588); also: nearly all actives have a fitted effect of over 40% in size
Summary of the method: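 Compounds were tested at 15 concentrations in three independent runs. Dye-loaded CHRM1-CHO cells were exposed 5 min at room temperature before stimulation by acetylcholine added at 50nM. Intracellular calcium was read kinetically on FDSS for 3 min.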

[15] = biological target: Muscarinic acetylcholine receptor M1 (Homo sapiens) (UniProt P11229); experiment: Cholinergic receptor muscarinic 1 (CHRM1) small molecule agonists, cell-based qHTS assay (AID 1963589); also: nearly all actives have a fitted effect of over 35% in size
Summary of the method: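 qHTS, 15-point titration, 3 independent runs: compounds pin-transferred onto dye-loaded CHRM1-CHO cells (human M1), calcium fluorescence followed every second to detect agonism.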

[16] = cAMP Responsive Elements (CRE) small molecule agonists, cell-based qHTS assay (AID 1963590)
Summary of the method: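 Quantitative HTS for CRE agonists: HEK 293T CRE-bla cells, overnight plating, 3 h compound incubation at 37 C/5% CO2, then 2 h room-temperature LiveBLAzer B/G FRET substrate loading.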

[17] = biological target: Beta-2 adrenergic receptor (Homo sapiens) (UniProt P07550); experiment: Adrenergic beta2 receptor (ADRB2) small molecule antagonists, cell-based qHTS assay (AID 1963592); also: series mostly up to about 92 µM; nearly all actives have a fitted effect of over 50% in size
Summary of the method: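 Assay format: CHO-ADRB2 cells, 18-20hr seeding at 37C/5% CO2, then compound plus 1nM isoproterenol agonist mix for 0.5hr RT. Homogeneous time-resolved fluorescence cAMP detection after 1hr, expressed as 665/615 nm ratio.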

[18] = biological target: D(2) dopamine receptor (Homo sapiens) (UniProt P14416); experiment: Dopamine D2 receptor (DRD2) small molecule agonists, cell-based qHTS assay (AID 1963594); also: nearly all actives have a fitted effect of over 35% in size
Summary of the method: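 HEK293 cells stably expressing human DRD2, pre-treated with PDE inhibitor Ro20-1724 (0.1 mM final) and compound 10 min at room temperature, then stimulated with NKH477 (200nM […]) for 30 min. cAMP read by HTRF (665/620 nm).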

[19] = biological target: D(2) dopamine receptor (Homo sapiens) (UniProt P14416); experiment: Dopamine D2 receptor (DRD2) small molecule antagonists, cell-based qHTS assay (AID 1963595; active = well fitted inhibition curve with a large enough effect in the signal ratio in the repeat runs, with a control signal flat; the % refers to the signal ratio)
Summary of the method: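 Human DRD2 antagonist qHTS measuring cAMP by HTRF. The cells are exposed to compound for 10 min, then to NKH477 (200 nM) and quinpirole (12 nM) for 30 min at RT, with Ro20-1724 (0.1 mM) present throughout.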

[20] = cAMP Responsive Elements (CRE) small molecule antagonists, cell-based qHTS assay (AID 1963591; active = well fitted inhibition curve with a large enough effect in the signal ratio in the repeat runs, not every such curve was filed as active; the % refers to the signal ratio)
Summary of the method: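 Fluorescence intensity from cleaved LiveBLAzer B/G substrate (2 h, room temperature) quantified CRE-bla activity in HEK 293T cells exposed 3 h to compound with 0.25 uM final NKH477.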

Measured: Potency

Sequence of Beta-2 adrenergic receptor (Homo sapiens) (P07550 whole entry, looked up): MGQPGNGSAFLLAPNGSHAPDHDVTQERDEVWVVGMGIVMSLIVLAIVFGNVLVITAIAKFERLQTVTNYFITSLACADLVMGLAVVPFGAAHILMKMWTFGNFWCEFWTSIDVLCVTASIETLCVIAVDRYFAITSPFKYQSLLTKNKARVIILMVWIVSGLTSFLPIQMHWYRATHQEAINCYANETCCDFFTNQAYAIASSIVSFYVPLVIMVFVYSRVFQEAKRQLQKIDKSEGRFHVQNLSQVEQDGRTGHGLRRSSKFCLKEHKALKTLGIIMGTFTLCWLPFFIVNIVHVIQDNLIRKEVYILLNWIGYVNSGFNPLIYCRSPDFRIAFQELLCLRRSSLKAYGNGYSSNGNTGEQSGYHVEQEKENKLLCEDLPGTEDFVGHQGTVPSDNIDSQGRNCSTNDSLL
Sequence of KiSS-1 receptor (Homo sapiens) (Q969F8 whole entry, looked up): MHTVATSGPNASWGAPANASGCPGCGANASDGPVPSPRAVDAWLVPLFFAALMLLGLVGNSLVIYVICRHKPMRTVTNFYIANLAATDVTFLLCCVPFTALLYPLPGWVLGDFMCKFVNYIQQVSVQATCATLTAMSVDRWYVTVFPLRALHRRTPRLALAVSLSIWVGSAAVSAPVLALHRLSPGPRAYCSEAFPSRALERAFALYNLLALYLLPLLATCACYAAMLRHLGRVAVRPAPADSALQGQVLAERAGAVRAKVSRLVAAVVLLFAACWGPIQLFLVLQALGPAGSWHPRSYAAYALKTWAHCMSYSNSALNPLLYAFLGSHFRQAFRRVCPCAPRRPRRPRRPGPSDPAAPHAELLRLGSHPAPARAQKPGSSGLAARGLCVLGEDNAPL
Sequence of Gonadotropin-releasing hormone receptor (Homo sapiens) (P30968 whole entry, looked up): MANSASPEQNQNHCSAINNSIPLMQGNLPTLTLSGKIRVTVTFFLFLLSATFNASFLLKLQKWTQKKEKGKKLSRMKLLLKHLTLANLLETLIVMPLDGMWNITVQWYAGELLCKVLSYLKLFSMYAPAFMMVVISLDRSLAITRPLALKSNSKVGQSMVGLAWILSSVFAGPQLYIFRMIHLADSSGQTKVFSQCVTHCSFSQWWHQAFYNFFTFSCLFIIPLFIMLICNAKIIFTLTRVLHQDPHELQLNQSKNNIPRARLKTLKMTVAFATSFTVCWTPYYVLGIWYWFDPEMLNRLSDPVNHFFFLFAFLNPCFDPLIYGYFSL
Sequence of Muscarinic acetylcholine receptor M1 (Homo sapiens) (P11229 whole entry, looked up): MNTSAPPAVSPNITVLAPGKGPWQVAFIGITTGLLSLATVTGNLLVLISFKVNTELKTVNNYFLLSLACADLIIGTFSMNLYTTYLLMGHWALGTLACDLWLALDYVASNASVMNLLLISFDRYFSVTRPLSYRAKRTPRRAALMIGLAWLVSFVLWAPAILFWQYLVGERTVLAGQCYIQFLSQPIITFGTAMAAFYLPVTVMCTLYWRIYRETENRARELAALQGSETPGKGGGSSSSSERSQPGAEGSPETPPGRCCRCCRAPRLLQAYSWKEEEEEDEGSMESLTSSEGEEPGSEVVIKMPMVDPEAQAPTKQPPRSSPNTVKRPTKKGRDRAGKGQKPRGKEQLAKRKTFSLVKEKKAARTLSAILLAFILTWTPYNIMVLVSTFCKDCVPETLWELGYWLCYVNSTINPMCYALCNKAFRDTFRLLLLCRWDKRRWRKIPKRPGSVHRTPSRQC
Sequence of 5-hydroxytryptamine receptor 2A (Homo sapiens) (P28223 whole entry, looked up): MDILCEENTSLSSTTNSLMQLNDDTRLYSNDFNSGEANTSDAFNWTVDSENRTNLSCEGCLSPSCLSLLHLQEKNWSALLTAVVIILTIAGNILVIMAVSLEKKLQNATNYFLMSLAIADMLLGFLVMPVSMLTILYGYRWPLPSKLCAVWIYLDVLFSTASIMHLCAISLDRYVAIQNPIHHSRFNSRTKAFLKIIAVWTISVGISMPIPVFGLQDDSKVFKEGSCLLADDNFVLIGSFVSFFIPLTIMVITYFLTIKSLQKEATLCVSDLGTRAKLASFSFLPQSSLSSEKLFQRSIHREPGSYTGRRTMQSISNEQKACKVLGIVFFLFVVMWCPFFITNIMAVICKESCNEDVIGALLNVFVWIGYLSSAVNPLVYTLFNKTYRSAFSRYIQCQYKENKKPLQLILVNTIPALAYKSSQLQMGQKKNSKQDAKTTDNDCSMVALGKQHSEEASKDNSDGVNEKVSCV
Sequence of D(2) dopamine receptor (Homo sapiens) (P14416 whole entry, looked up): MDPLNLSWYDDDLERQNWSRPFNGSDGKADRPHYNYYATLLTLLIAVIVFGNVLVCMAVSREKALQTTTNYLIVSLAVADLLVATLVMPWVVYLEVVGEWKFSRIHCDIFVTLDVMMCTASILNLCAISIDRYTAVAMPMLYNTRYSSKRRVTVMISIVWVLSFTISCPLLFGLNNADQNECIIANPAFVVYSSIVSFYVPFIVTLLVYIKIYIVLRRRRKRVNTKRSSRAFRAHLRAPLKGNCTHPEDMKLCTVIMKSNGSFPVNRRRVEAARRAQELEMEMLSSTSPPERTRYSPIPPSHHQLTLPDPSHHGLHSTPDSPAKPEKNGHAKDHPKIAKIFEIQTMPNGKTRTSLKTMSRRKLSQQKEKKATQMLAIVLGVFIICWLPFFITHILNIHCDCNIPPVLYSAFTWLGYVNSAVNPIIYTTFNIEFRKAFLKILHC

CC(C)NC(C)C
inactive: [1] | [2] | [3] | [4] | [5] | [6] | [7] | [8] | [9] | [10] | [11] | [12] | [13] | [14] | [15] | [16] | [17] | [18] | [19]

CCC(Cl)[N+](=O)[O-] (configuration not stated)
inactive: [1] | [2] | [3] | [4] | [5] | [6] | [7] | [8] | [9] | [10] | [11] | [12] | [13] | [14] | [15] | [16] | [20] | [17] | [18] | [19]

O=c1[nH]c2ccccc2c(=O)o1
inactive: [1] | [2] | [3] | [4] | [5] | [6] | [7] | [8] | [9] | [10] | [11] | [12] | [13] | [14] | [15] | [16] | [20] | [18] | [19]

CC(O)CCO (configuration not stated)
inactive: [1] | [2] | [3] | [4] | [5] | [6] | [7] | [8] | [9] | [10] | [11] | [12] | [13] | [14] | [15] | [16] | [20] | [18] | [19]

COCCC#N
inactive: [1] | [2] | [3] | [4] | [5] | [6] | [7] | [8] | [9] | [10] | [11] | [12] | [13] | [14] | [15] | [16] | [17] | [18] | [19]

O=[N+]([O-])c1ccc([As](=O)(O)O)cc1
inactive: [1] | [2] | [3] | [4] | [5] | [6] | [7] | [8] | [9] | [10] | [11] | [12] | [13] | [14] | [15] | [16] | [20] | [18]

C=CCN(CC=C)C(=O)C(Cl)Cl
inactive: [1] | [2] | [3] | [4] | [5] | [6] | [7] | [8] | [9] | [10] | [11] | [12] | [13] | [14] | [15] | [20] | [17] | [18] | [19]

ClC1=C(Cl)[C@]2(Cl)[C@@H]3[C@@H](Cl)[C@@H](Cl)C[C@@H]3[C@@]1(Cl)C2(Cl)Cl
inactive: [1] | [2] | [3] | [4] | [5] | [6] | [7] | [8] | [9] | [10] | [11] | [12] | [13] | [14] | [15] | [16] | [20] | [17] | [19]
